From PubChem
A selection: hits, their analogues and other compounds. The true share with any hit is near 6.1%.
D1 ag: Allosteric Agonists of the Human D1 Dopamine Receptor: qHTS | D(1A) dopamine receptor (Homo sapiens), P21728 | HEK293 T-REx D1 cells, calcium flux, agonist mode | activation, % at 2 µM | 1% of 360,000 active | AID 504660, 2011; in the data active means activation above about 30%
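Inducible HEK293 T-REx D1 cells, force-coupled to calcium signalling, were plated at 4000 cells/well with tetracycline and held overnight at 30 C. After no-wash calcium dye loading, compound-evoked calcium rise over 180 s flagged agonists.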
D1 antag: Antagonist of Human D 1 Dopamine Receptor: qHTS; HEK293 TREx D1 cells, calcium flux, dopamine EC80; hits give low values; 3.2% of 360,000 active; D(1A) dopamine receptor (Homo sapiens), P21728; activity change, negative = inhibition, % at 10 µM; in the data active means activity change below about -30%
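Kinetic fluorescence of a calcium dye serves as the read-out. D1-expressing Hek293 Trex cells, induced overnight at 30 C, are exposed to compound for 180 s before an EC80 dopamine addition, then read 180 s further.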
DRD3 antagonist: qHTS of D3 Dopamine Receptor Antagonist: qHTS; D(3) dopamine receptor (Homo sapiens), P35462; D3R cells, DiscoveRx beta-arrestin luminescence, antagonist mode; hits give low values; max response, negative = inhibition, %; 2.5% of 360,000 active; in the data active means max response below about -50%; inconclusive means no clear call, values can overlap the other calls
Target sequence (P35462 whole entry, looked up): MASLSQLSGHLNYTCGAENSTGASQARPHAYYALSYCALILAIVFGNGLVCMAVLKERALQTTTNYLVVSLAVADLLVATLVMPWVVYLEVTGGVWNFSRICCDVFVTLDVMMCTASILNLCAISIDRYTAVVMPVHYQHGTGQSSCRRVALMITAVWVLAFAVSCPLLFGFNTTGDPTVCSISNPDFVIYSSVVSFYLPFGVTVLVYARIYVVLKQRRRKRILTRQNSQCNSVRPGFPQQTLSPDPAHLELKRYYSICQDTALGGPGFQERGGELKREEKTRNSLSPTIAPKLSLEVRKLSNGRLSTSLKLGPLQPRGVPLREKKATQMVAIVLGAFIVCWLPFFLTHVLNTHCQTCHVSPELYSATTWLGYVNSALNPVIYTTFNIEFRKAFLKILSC
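Cells expressing the human receptor were seeded at 1500 cells/well, incubated overnight at 37 degrees C in 5% CO2, then exposed to library compounds with dopamine controls for 90 minutes at 37 degrees C before luminescent detection.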
DRD3 agonist: qHTS of D3 Dopamine Receptor Agonist: qHTS. D(3) dopamine receptor (Homo sapiens), P35462. D3R DiscoveRx beta-arrestin cells, luminescence, 90 min. max activation, %. 0.58% of 410,000 active; in the data active means max activation above about 30%
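Agonist-mode cell screen: cells plated at 1500/well and incubated overnight at 37 °C, then exposed to library compounds for 90 min at 37 °C. Detection reagent was added for 30–60 min at room temperature, and luminescence was read.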
D1 PAM: Potentiators of Human D1 Dopamine Receptor: qHTS | D(1A) dopamine receptor (Homo sapiens), P21728 | HEK293 TREx D1 cells, calcium flux, dopamine EC20 potentiation | potentiation, % at 10 µM | 0.036% of 360,000 active | AID 504651, 2011; in the data active means potentiation above about 30%
ERG-DNA inh: qHTS for Small Molecule Inhibitors of the ERG Ets/DNA interaction. AID 624246, 2012. 0.028% of 370,000 active. Potency, µM (titrated, usually from 76.9 µM), actives largely listed as inhibitors. Transcriptional regulator ERG (Homo sapiens), P11308. fluorescence polarization, His-ERG Ets domain / labelled DNA; active means well fitted inhibition curve with a large enough effect in the polarisation, with a control signal flat; inconclusive means small, poorly fitted or top-dose-only effect, or effect the other way, or a change in a side signal; inactive means no such curve, though single readings can be large or run the other way; the % refers to the polarisation;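 further: polarization taken with two DNA probes labelled with fluorescein and Texas red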
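His-tagged ERG Ets domain (1 uM in the protein solution; 300mM KCl, 50mM Tris-HCl, 1mM EDTA, 1mM DTT, pH 7.5) received compound, then a probe mix of 5 nM fluorescein-DNA and 100nM Texas-615-DNA. Fluorescence polarization was read for both dyes.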
Numbers stand for hits; n = inactive; u = inconclusive; x = no result given.

SMILES | D1 ag | D1 antag | DRD3 antagonist | DRD3 agonist | D1 PAM | ERG-DNA inh
O=C(COc1ccc(Cl)cc1)Nc1ccccc1C(=O)NCc1cccnc1 | 87.7 | n | n | n | n | n
CCC/C(=C1/C(=O)CC(C)(C)C(C(=O)OC)C1=O)N1CCCC1 (stereo unspecified) | n | n | n | n | n | n
COc1ccc(OCCCCc2c(C)n[nH]c2C)cc1 | x | x | n | n | x | n
CCN(CC)S(=O)(=O)c1ccc(C(=O)Nc2nnc(C(C)C)s2)cc1 | n | -40 | -69 | n | n | n
CCOC(=O)C(Oc1ccc2c(-c3ccccc3)cc(=O)oc2c1)c1ccccc1 (stereo unspecified) | n | -31 | n | n | n | n
COc1ccc(CNC(=S)Nc2ccc(Br)cc2)cc1 | 37 | n | n | n | n | u
CCOC(=O)[C@H](O)[C@@H](O)c1cccc([C@H](O)[C@@H](O)C(=O)OCC)c1 | n | n | n | n | n | n
Cc1ccccc1N1CCN(Cc2c(C#N)c3ccccc3n2C)CC1 | n | n | -57 | n | n | n
O=C(CCN1CCC(c2ccc(Cl)s2)=N1)c1ccc(Cl)s1 | 40 | n | n | n | n | n
CCOc1cc(C(=O)Nc2ccc(C)cc2O)ccc1OCC(=O)N1CCOCC1 | n | n | n | n | n | n
COc1cc(Cl)c(C)cc1NC(=O)c1c(C)oc2nc(C)nc(N3CCCC3)c12 | n | n | x | n | n | n
COC(=O)C1CCCN1C(=O)c1cccs1 (stereo unspecified) | n | n | -76 | n | n | n
CC(=O)c1ccc(Nc2c3c(nc4ccccc24)CCCC3)cc1 | n | -42 | n | n | n | n
O=C(Nc1nnc(-c2ccco2)o1)C1CCCCC1 | n | n | n | n | n | n
C/C(=N\Nc1ccc([N+](=O)[O-])cc1)c1cc2ccccc2o1 | 59.5 | -30.2 | n | n | n | n
COc1ccc(C(=O)C2CCCN(Cc3ccc4c(c3)OCCO4)C2)cc1F (stereo unspecified) | n | n | n | n | n | n
CC12CC3(C)CC(C)(C1)CC(C(=O)NC1=NCCS1)(C2)C3 | x | x | n | n | x | n
COc1ccc(-c2nc(CN3CCN(C(=O)c4ccco4)CC3)c(C)o2)c(F)c1 | n | n | n | 35 | n | n
Cc1ccc2cccc(NC(=O)COc3ccccc3Cl)c2n1 | n | n | x | n | n | n
O=C1C(Cl)=C(NCc2ccco2)C(=O)c2ccccc21 | x | x | n | n | x | n
O=C(/C=C/c1ccccc1)c1ccc2ccccc2c1 | x | x | -51 | n | x | n
CCNC(=O)C(=O)NCC1OCCCN1S(=O)(=O)c1ccc(F)cc1C (stereo unspecified) | n | n | n | n | n | n
c1cc2nnnn2nc1N1CCCCC1 | n | n | n | n | n | x
FC(F)(F)c1cccc(NC(=S)NC2CCCC2)c1 | n | -36 | n | n | n | n
CC(C)(C)c1ccc(Cn2c(=N)n(CC(O)c3ccco3)c3ccccc32)cc1 (stereo unspecified) | 72 | n | n | n | n | n
SMILES | D1 ag | D1 antag | DRD3 antagonist | DRD3 agonist | D1 PAM | ERG-DNA inh
COCCCNC(=O)CC[C@H]1O[C@@H](n2cnc3c(NC(=O)c4ccccc4)ncnc32)[C@H](O)[C@@H]1O | x | x | n | n | x | x
CCCN1CN(Cc2ccccc2)CNC1=S | n | n | n | n | n | n
OCCN1CCN(CC(O)COc2ccc3ccccc3c2)CC1 (stereo unspecified) | n | n | u | n | n | n
CC(=O)c1ccc(N2CCN(c3ncnc4onc(C)c34)CC2)cc1 | n | n | x | n | n | n
Cc1cc2nc3c(=O)n(CCc4ccccc4)c(=O)[nH]c3nc2cc1N | 352 | n | n | n | n | n
CCC(C)n1c(SCC(=O)Nc2ccc3[nH]c(=O)[nH]c3c2)nc2ccccc2c1=O (stereo unspecified) | n | n | n | n | n | n
O=C1CC(c2ccccc2)CC(O)=C1C=NCc1ccccc1Cl (stereo unspecified) | n | n | -92.3 | n | n | x
CCCOc1ccc(OCCOCCN2CCc3ccccc3C2)cc1 | n | n | -70 | n | n | n
COc1ccc(/C=C/C(=O)N(CC(C)C)C2CCS(=O)(=O)C2)cc1 (stereo unspecified) | n | n | n | n | n | n
Cc1oc2ncn(CC(C)C)c(=O)c2c1C(=O)NCCc1ccc(Cl)cc1 | n | n | x | n | n | n
c1ccc2c(OCCCCN3CCCC3)cccc2c1 | n | n | u | n | n | n
C#CCOc1ccc(-c2nnc(Nc3cccc(C)c3)c3ccccc23)cc1 | n | -44.8 | x | n | n | n
COC(=O)c1ccc(C(=O)NN)cc1 | n | n | n | n | n | n
Cc1nn(CC(=O)OCC(=O)NC(C)c2ccccc2)c(C)c1[N+](=O)[O-] (stereo unspecified) | n | -33.7 | n | n | n | n
Cc1csc(NC(=O)C2CCN(S(=O)(=O)c3ccccc3F)CC2)n1 | n | -38 | n | n | n | n
COc1ccc(CNC(=O)CN(c2ccccc2OC)S(=O)(=O)c2ccc(C)cc2)cc1 | 44 | -32 | x | n | n | n
CC1(Cc2cccc(C#N)c2)C(=O)Nc2c(Cl)cccc21 (stereo unspecified) | x | x | n | 48 | x | x
Cc1nn(-c2ccccc2)c2c1C(=O)N(c1ccccc1)C(=O)C(C)(C)C2 | n | -40 | n | n | n | n
CC/C(=N\NC(=O)c1nnn(-c2nonc2N)c1-c1ccc2c(c1)OCO2)c1ccccc1 | n | n | n | n | n | n
CCCCC1=CC2=C(c3ccco3)C(=O)C(C)(OC(=O)c3ccc(OC)cc3)C(=O)C2=CN1C1CCCCC1 (stereo unspecified) | n | n | -91 | n | n | n
Cc1ccc(NS(=O)(=O)c2ccc(NC(=O)C3CCCO3)cc2)cc1 (stereo unspecified) | 39 | n | n | n | n | n
CCN1/C(=C/c2ccc3ccccc3[n+]2CC)C=Cc2ccccc21 | n | n | -52 | n | n | u
NC(=O)CN1C(=O)NC2(CCOc3ccccc32)C1=O (stereo unspecified) | n | -75 | n | n | n | n
Fc1ccc(NC(=S)NC2CC3CCCC(C2)N3Cc2cccs2)cc1 (stereo unspecified) | n | n | -54 | n | n | n
O=C(NCCCO)c1cc2ccccc2[nH]1 | n | n | n | n | n | n
CCCCCc1ccc(C(=O)CCCC)c(=S)[nH]1 | n | n | n | 30.5 | n | n
O=C(COc1ccc(Cl)cc1)Nc1ccc(C(=O)NCc2cccnc2)cc1 | n | n | n | n | n | n
